The source of these data is PubChem BioAssay.

A short description of assay [1]: kinase inhibitors against Plasmodium liver-stage infection, cell-based, known kinase inhibitor set, luminescence, hepatoma host viability (AID 624392).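 Further: infected cells incubated roughly two days before readout.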 As to conditions: Plasmodium liver stage in hepatoma cells, luciferase luminescence, concentration not given here; liver cell % of control: measured here: host liver cell viability; parasite % of control: stronger effect = lower value.

A short description of assay [2]: modulators of glucocorticoid suppression of NF-kB, cell-based, luciferase, IL-1B stimulus, dexamethasone (AID 624486).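 On percent of negative control (+Dex): 100% = mean signal of vehicle control wells on the plate.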 As to conditions: NF-kB luciferase reporter, IL-1B + dexamethasone, luminescence; percent of negative control (+Dex): actives lie on both sides, concentration not given here; z-score: measured here: IL-1B alone, no Dex.
Assay [3] in a line: kinase inhibitors altering Pseudomonas killing of worms, whole organism (AID 651566).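 Further: tested at 14 µM; sign flipped so higher z means a lower ratio.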 As to conditions: C. elegans killed by P. aeruginosa, survival ratio.
The nature of assay [4]: activators of macrophage pro-inflammatory response, cell-based, murine, luminescence (AID 652131). As to conditions: murine macrophage pro-inflammatory reporter, stronger effect = higher value.
Assay [5] deals with Cellular tumor antigen p53 (Homo sapiens) (UniProt P04637). The experiment in a line: kinase inhibitors altering GFP-p53 stability in HPV16-positive cells, imaging, known kinase inhibitor set, EGFP/DsRed ratio (AID 1053116).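 Further: cells exposed to compounds for 24 h at 37 °C before reading.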 As to conditions: stronger effect = higher value; EGFP object count: measured here: GFP-p53 positive objects count.
Chain of Cellular tumor antigen p53 (Homo sapiens) (P04637 whole entry, looked up): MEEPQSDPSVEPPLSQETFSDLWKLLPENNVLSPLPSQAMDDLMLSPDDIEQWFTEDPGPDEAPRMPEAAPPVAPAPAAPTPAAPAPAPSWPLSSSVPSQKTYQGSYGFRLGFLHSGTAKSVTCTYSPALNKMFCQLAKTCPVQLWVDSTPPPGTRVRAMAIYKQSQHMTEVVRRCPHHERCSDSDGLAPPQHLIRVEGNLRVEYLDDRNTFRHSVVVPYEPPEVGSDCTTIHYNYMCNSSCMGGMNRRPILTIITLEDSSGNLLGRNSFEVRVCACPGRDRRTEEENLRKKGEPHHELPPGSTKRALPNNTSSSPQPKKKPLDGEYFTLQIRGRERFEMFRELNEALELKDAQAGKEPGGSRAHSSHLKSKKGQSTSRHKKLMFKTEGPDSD
Assay [6] in a line: IRF3 reporter activation in THP-1 macrophages, cell-based, PMA-stimulated THP-1, luminescence (AID 1053176). As to conditions: PMA-differentiated THP-1, IRF3 reporter luminescence; stronger effect = higher value.
Assay [7] can be described thus: survival rescue of mitochondrial mutant cells in low glucose, primary screen, MELAS cybrids, Rieske KO mouse fibroblasts, CellTiter-Glo (AID 1508586;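 active means mean z-score across replicates of 1.96 or higher in either the MELAS or the Rieske mutant cell line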;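 further: z relative to plate mean and SD of compound and empty wells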).
Where [8] appears, read: MELAS cybrid survival, CellTiter-Glo 48 h, stronger effect = higher value.
Where [9] appears, read: Rieske KO mouse fibroblast survival, CellTiter-Glo 72 h.

Each structure is given as a SMILES string. Calls of active or inactive are those of the source. Unless noted, how the calls were made is not given here.

In turn, `CN(C)CCNC(=O)Nc1ccc(N(C)c2ccnc(Nc3ccc(CS(C)(=O)=O)cc3)n2)cc1` yielded a liver cell % of control in assay [1] of 111%. The parasite % of control in assay [1] was 94.7% (inactive). For the same molecule, in assay [2], the percent of negative control (+Dex) was 101% (inactive). Further, the z-score was -0.235 in assay [2]; -0.12 (inactive) in assay [3]; 3.19 (inactive) in assay [4]; -0.741 (inactive) in assay [7] (setting [8]); -0.109 in assay [7] (setting [9]). The EGFP object count in assay [5] stood at 1. In assay [5], the EGFP/DsRed ratio was 0.0718 (inactive). Also, in assay [6], the fraction signal is 0.0045 (inactive).

With `Nc1ncnc2occ(-c3ccc(NC(=O)Nc4cccc(C(F)(F)F)c4)cc3)c12`, the liver cell % of control in assay [1] was 49.9%. In addition, the parasite % of control in assay [1] was 10.9% (inactive). The percent of negative control (+Dex) in assay [2] was 66.5% (active). The z-score in assay [2] is -3; in assay [3] it was -0.335 (inactive); in assay [4], -1.22 (inactive); in assay [7] (setting [8]), -0.197 (inactive); in assay [7] (setting [9]), -0.452. In addition, the EGFP object count in assay [5] came to 3.5. Further, the EGFP/DsRed ratio in assay [5] is 0.146 (inactive). Further, in assay [6], the fraction signal is -0.016 (inactive).

In turn, `FC(F)(F)c1ccc(-c2nn3ncccc3c2-c2ccnc(Nc3ccc4c(c3)OCCO4)n2)cc1` showed a liver cell % of control in assay [1] of 105%. The parasite % of control in assay [1] is 77.8% (inactive). For the same molecule, the percent of negative control (+Dex) in assay [2] is 110% (inactive). For the same molecule, the z-score in assay [2] was 0.735; in assay [3], -0.48 (inactive); in assay [4] it was 0.358 (inactive); in assay [7] (setting [8]), 0.512 (inactive); in assay [7] (setting [9]), 0.23. For the same molecule, the EGFP object count in assay [5] is 5. Moreover, the EGFP/DsRed ratio in assay [5] was 0.479 (inactive). The fraction signal in assay [6] was 0.001 (inactive).

Regarding `CCS(=O)(=O)c1ccc(OC)c(Nc2ncc(-c3cccc(OC)c3)o2)c1`, in assay [1], the liver cell % of control was found to be 161%. For the same molecule, in assay [1], the parasite % of control is 16.6% (inactive). For the same molecule, the percent of negative control (+Dex) in assay [2] is 78.5% (inactive). Also, the z-score in assay [2] was -0.275; in assay [3] it was 0.285 (inactive); in assay [4], -0.544 (inactive); in assay [7] (setting [8]) it was 1.48 (inactive); in assay [7] (setting [9]), -0.42. Moreover, the EGFP object count in assay [5] was determined as 4.5. Also, the EGFP/DsRed ratio in assay [5] was 0.129 (inactive). The fraction signal in assay [6] was 0.002 (inactive).

Take `Cc1c2ccc(N(C)c3ccnc(Nc4cccc(S(N)(=O)=O)c4)n3)cc2nn1C`: the liver cell % of control in assay [1] was found to be 94.3%. In addition, in assay [1], the parasite % of control was 100% (inactive). Moreover, the percent of negative control (+Dex) in assay [2] was 94% (inactive). The z-score in assay [2] is 0.455; in assay [3] it was 1 (inactive); in assay [4] it was -0.277 (inactive); in assay [7] (setting [8]), -1.32 (inactive); in assay [7] (setting [9]), -0.151. Further, in assay [5], the EGFP object count amounted to 3.5. The EGFP/DsRed ratio in assay [5] is 0.0613 (inactive). Moreover, the fraction signal in assay [6] is 0.0015 (inactive).

The molecule `Cc1nn(C)c2cc(N(C)c3ccnc(Nc4cccc(S(N)(=O)=O)c4)n3)ccc12` came in with a liver cell % of control in assay [1] of 71.5%. Besides, the parasite % of control in assay [1] was 67% (inactive). Also, the percent of negative control (+Dex) in assay [2] was 82% (inactive). The z-score in assay [2] is 0.54; in assay [3] it was 0.53 (inactive); in assay [4], 3.14 (inactive); in assay [7] (setting [8]) it was -0.638 (inactive); in assay [7] (setting [9]) it was 0.0293. In addition, the EGFP object count in assay [5] amounted to 2. Besides, the EGFP/DsRed ratio in assay [5] was 0.0899 (inactive). Also, in assay [6], the fraction signal is -0.0065 (inactive).

Regarding `N#Cc1c(NC(=O)CN2CCOCC2)sc2c1CCCC2`, in assay [1], the liver cell % of control turned out to be 105%. For the same molecule, in assay [1], the parasite % of control was 134% (inactive). In addition, the percent of negative control (+Dex) in assay [2] is 98% (inactive). Besides, the z-score in assay [2] was -0.1; in assay [3], 0.4 (inactive); in assay [4] it was 0.254 (inactive); in assay [7] (setting [8]) it was -0.581 (inactive); in assay [7] (setting [9]) it was -0.17. Besides, the EGFP object count in assay [5] worked out at 3.5. Also, in assay [5], the EGFP/DsRed ratio was 0.0894 (inactive). Further, the fraction signal in assay [6] was 0.0015 (inactive).

Regarding `Fc1cccc(COc2ccc(Nc3ncnc4sc(-c5cccs5)cc34)cc2Cl)c1`, in assay [1], the liver cell % of control amounted to 71.8%. The parasite % of control in assay [1] is 60.1% (inactive). Besides, the percent of negative control (+Dex) in assay [2] is 92% (inactive). The z-score was 0.005 in assay [2]; 0.99 (inactive) in assay [3]; -0.373 (inactive) in assay [4]; -0.00271 (inactive) in assay [7] (setting [8]); -0.496 in assay [7] (setting [9]). The EGFP object count in assay [5] stood at 5. Besides, in assay [5], the EGFP/DsRed ratio is 0.0533 (inactive). The fraction signal in assay [6] is -0.0045 (inactive).

`COc1ccc(-c2nn3ncccc3c2-c2ccnc(Nc3ccc(F)c(F)c3)n2)cc1` yielded a liver cell % of control in assay [1] of 177%. In assay [1], the parasite % of control is 16.9% (inactive). In addition, the percent of negative control (+Dex) in assay [2] was 75.5% (inactive). In addition, the z-score was -0.785 in assay [2]; 1.61 (inactive) in assay [3]; -0.312 (inactive) in assay [4]; 1.01 (inactive) in assay [7] (setting [8]); -0.0344 in assay [7] (setting [9]). In addition, the EGFP object count in assay [5] was 4.5. Besides, the EGFP/DsRed ratio in assay [5] was 0.039 (inactive). The fraction signal in assay [6] is 0.0025 (inactive).

In assay [1], `CCn1c(-c2nonc2N)nc2c(C#CC(C)(C)O)ncc(OC[C@@H]3CCCN3)c21` showed a liver cell % of control of 81.5%. The parasite % of control in assay [1] was 41.7% (inactive). In assay [2], the percent of negative control (+Dex) was 104% (inactive). Besides, the z-score was -0.32 in assay [2]; -0.14 (inactive) in assay [3]; 5.3 (inactive) in assay [4]; -0.59 (inactive) in assay [7] (setting [8]); -0.205 in assay [7] (setting [9]). Moreover, the EGFP object count in assay [5] worked out at 11.5. Also, the EGFP/DsRed ratio in assay [5] was 0.291 (inactive). Besides, the fraction signal in assay [6] is 0.0025 (inactive).

As to `CN1CCC(n2cnc(-c3ccc(F)cc3)c2-c2ccnc(Nc3ccccc3)n2)CC1`, in assay [1], the liver cell % of control was 67.1%. In assay [1], the parasite % of control is 74.5% (inactive). The percent of negative control (+Dex) in assay [2] was 101% (inactive). Also, the z-score in assay [2] was -0.08; in assay [3] it was 0.955 (inactive); in assay [4] it was 0.813 (inactive); in assay [7] (setting [8]), -0.528 (inactive); in assay [7] (setting [9]), -0.322. In addition, in assay [5], the EGFP object count is 3. Besides, the EGFP/DsRed ratio in assay [5] is 0.0706 (inactive). Further, in assay [6], the fraction signal was 0.005 (inactive).

As for `NS(=O)(=O)c1ccc(N=Nc2c(O)[nH]c3ccc(C(=O)NCCCn4ccnc4)cc23)cc1`, in assay [1], the liver cell % of control came out at 94%. Moreover, the parasite % of control in assay [1] was 116% (inactive). In assay [2], the percent of negative control (+Dex) was 83% (inactive). Moreover, the z-score in assay [2] is -0.125; in assay [3], 0.195 (inactive); in assay [4] it was 0.038 (inactive); in assay [7] (setting [8]), -0.0137 (inactive); in assay [7] (setting [9]) it was -0.000813. The EGFP object count in assay [5] was 6. The EGFP/DsRed ratio in assay [5] was 0.239 (inactive). For the same molecule, in assay [6], the fraction signal is -0.0065 (inactive).

In the case of `CCOc1ccc2c(-c3ccnc(Nc4cccc(C(F)(F)F)c4)n3)cnn2n1`, the liver cell % of control in assay [1] is 69.9%. Besides, the parasite % of control in assay [1] was 174% (inactive). The percent of negative control (+Dex) in assay [2] was 78% (inactive). Besides, the z-score in assay [2] is 0; in assay [3], 0.335 (inactive); in assay [4], -0.613 (inactive); in assay [7] (setting [8]), -0.0749 (inactive); in assay [7] (setting [9]), -0.0737. Further, the EGFP object count in assay [5] was 10. The EGFP/DsRed ratio in assay [5] is 0.229 (inactive). Besides, in assay [6], the fraction signal was 0.0035 (inactive).
